Measured values published in ChEMBL document CHEMBL4513216, “Probing the Open Global Health Chemical Diversity Library for Multistage-Active Starting Points for Next-Generation Antimalarials” (ACS Infect Dis, 2020).
About 2,700 (4%) of roughly 68,000 compounds showed an effect of 50% or more. Many of the other results were omitted from the sample, so strong results are more common in it than they were.

Tested on: Plasmodium berghei
Assay: Screen against P. berghei liver stage (PbLuc), transformed with Luciferase, at 2uM
Assay type: functional, HepG2
Details: tested at 2 uM

SMILES	INHIBITION [%]
O=C(COC1CCCC1)Nc1ncn(CC(=O)N2CCCCCC2)n1	22.29
O=C(N[C@H]1CN2CCC1CC2)c1cc(Cn2cnc3ccccc32)[nH]n1	48.93
CCC(C)NC(=O)CS(=O)(=O)Cc1cc(C)ccc1C (stereo not drawn)	-10.29
CC(C)n1ccnc1CN1CCCN(C(=O)CC2CCCO2)CC1 (stereo not drawn)	33.82
O=c1[nH]c2nc(NCC3CCCO3)ncc2c(=O)n1-c1ccc(F)cc1 (stereo not drawn)	24.34
Cc1nc(N2CCOCC2)nc2c1CCN(C(=O)NC1CCCC1)CC2	51.57
COc1ccc(C[C@H]2CN(C(=O)c3ccncc3)CC[C@@H]2OC)cc1	-9.66
COCCC(=O)N[C@H]1CC[C@H](Nc2nccc(-c3ccncc3)n2)C1	24.51
CO[C@H]1CC[C@H]2[C@H]1OCCN2CCOCc1ccccc1	-4.99
CCn1cc(CN2C[C@@H]3CCCN3C[C@H]2CCSC)cn1	-25.95
O=C1CC2(CCN(c3nncs3)C2)CN1c1ccc2c(c1)OCCO2 (stereo not drawn)	58.16
CS(=O)(=O)N[C@@H]1CCN(Cc2cccnc2)[C@H]1Cc1ccccc1	7.26
Cc1cc(C)n(CC2(CNC(=O)C(c3ccccc3F)N(C)C)CC2)n1 (stereo not drawn)	55.85
CN(Cc1cn2c(n1)CN(CC1CCOC1)CC2)Cc1ccco1 (stereo not drawn)	-0.38
CN(C)C(=O)c1ccc(NCCNc2ccc3ccccc3n2)nc1	-37.09
Cc1ccc([C@@H]2CN(C(=O)c3cc(C)no3)C[C@H]2NC(=O)C2CC2)cc1	0.94
COC1[C@@H]2CC[C@H]1CN(c1nc(C)nc3sccc13)C2 (stereo partly drawn)	32.26
CC(C)c1n[nH]c(C2CN(C(=O)c3cc4c(s3)CCC4)CCO2)n1 (stereo not drawn)	10.53
CCC(O)CN1CCN(C(=O)C2(c3ccc(C)c(OC)c3)CC2)CC1 (stereo not drawn)	-10.44
Cc1cc(C)nc(NC2CCOC3(CCCC3)C2)n1 (stereo not drawn)	10.23
O=c1[nH][nH]c2cn(-c3ccccc3)c(=O)n12	-73.41
Cc1cc(C2CCC2)nc(N2CCN(Cc3nccn3C)CC2)n1	35.46
Cc1cc(S(=O)(=O)N2CCCN3CCCC3C2)ccc1F (stereo not drawn)	6.07
CCn1cnnc1CCNC(=O)c1ccc(F)c(Br)c1	2.9
c1ccc(C(OCCNC2CCc3ncnn3C2)c2ccccc2)cc1 (stereo not drawn)	64.71
N#Cc1cccnc1NCCc1cc(F)cc2c1OCOC2	4.68
COC(=O)N1CCc2ccc(NC(=O)c3cn(C)nn3)cc2C1	41.44

SMILES	INHIBITION [%]
O=C(NCCc1ccc(Cl)s1)NCc1nnc2n1CCCC2	-19.35
Cc1cc(NC(=O)NCC(O)c2ccc(F)c(F)c2)n(C)n1 (stereo not drawn)	-12.19
CCn1[nH]c(C)c2c(C(F)(F)C(F)(F)F)cc(=O)nc1-2	1.01
CC(=O)NCCc1cc(N2CCN(C(C)=O)CC2)nc(C2CC2)n1	51.61
O=S(=O)(Cc1ccc(Br)cc1)NCCO	17.51
COC(=O)CN(C(=O)C(C)c1c(F)cccc1F)c1cccc(C)n1 (stereo not drawn)	-23.76
Cc1ccc2c(c1)C(=O)NCC1(CCN(C(=O)c3scnc3C)CC1)O2	-2.31
CC(C)c1nc(CN(C)C(=O)c2ccc(CN3CCCCC3)cc2)cs1	0.31
N#CCCN(Cc1ccco1)C(=O)c1ccc(OCC2CC2)cc1	-5.51
CCS(=O)(=O)N1CCc2ccc(NC(=O)Nc3cccc(F)c3)cc21	78.93
COC(=O)C(C)(C)NC(=O)C1CC(=O)N(C2CC2)C1 (stereo not drawn)	5.15
Cc1nc(C(C)C)sc1C(=O)NCCSc1ccccn1	-103.61
Cc1ccnc(SCC(=O)Nc2csc3nc(=O)c(C)nn23)n1	35.42
Cc1cc(C)c(CNC(=O)N2CCN(c3ccccn3)CC2)c(=O)[nH]1	7.64
O=C(c1ccc(-n2cnnc2)cc1Cl)N1CCCC(O)(CO)CC1 (stereo not drawn)	58.57
CCc1nccn1-c1cncc(C2CCCN2)n1 (stereo not drawn)	-21.99
COCCOc1ccccc1NC(C)C(=O)NC(=O)NC(C)(C)C (stereo not drawn)	-19.21
CN(C)c1cc(C(=O)N2CCCCC2Cn2cccn2)ccn1 (stereo not drawn)	-7.15
O=C(COc1ccccc1)NCCNC(=O)c1scnc1Cl	7.71
CNC(=O)c1csc(-c2ccoc2)n1	52.3
CN(C)S(=O)(=O)N1CCCCCC1c1cc(-c2ccc(F)cc2)no1 (stereo not drawn)	6.64
Cc1nc(N2CCCC2)nc2c1CCN(C(=O)CC1CC1)CC2	-24.79
Cn1ccnc1CN1C[C@@H]2OCCN(c3ncccn3)[C@@H]2C1	52.17
Cc1nc(CNCc2c(C(C)C)nn(C)c2N2CCOCC2)cs1	7.64
CSCc1nc(CCNC(=O)C(N)c2c(C)n[nH]c2C)cs1 (stereo not drawn)	-4.29
COCc1n[nH]c2c1CN(Cc1cccs1)C2	56.21
